Results taken from PubChem BioAssay AID463195 (Sanford-Burnham Center for Chemical Genomics, 2010).
The whole screen tested about 330,000 compounds, of which about 4,600 (1.4%) were called active. Only a selection was taken, and actives are over-represented in it overall. A number with no mark means an inactive call.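 How the source made its calls: active means inhibition of 40% or more at the single tested concentration; inactive means the rest.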

Assay: wild-type TIM10 yeast growth inhibition – luminescence, uHTS, counter-screen for tim10-1 yeast inhibitor project, primary screen (AID 463195);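 further: wild-type TIM10 isogenic control strain grown at permissive 25 °C; 0% = DMSO yeast wells and 100% = minimal medium wells without yeast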
Details: S. cerevisiae TIM10 strain growth, BacTiter-Glo luminescence, 24 h; at 10 µM; active compounds read high

SMILES | inhibition
COc1ccc(C/C(N)=N/OC(=O)c2ccco2)cc1OC | -7.79%
COc1ccc(NC(=O)CC2C(=O)NC3CCCCC3N2C(=O)c2ccc(F)cc2)cc1 (centres undefined) | -3.23%
Cc1cc(C)cc(NC(=O)Cn2cnc3c(nnn3Cc3ccc(F)cc3)c2=O)c1 | -9.34%
Cc1cc(OCCCC(=O)NCCN2C(=O)S/C(=C\c3cccnc3)C2=O)ccc1Cl | 38.4%
COc1ccc(C(=O)Nc2cc(C)c(NC(=O)c3ccccc3OC)cn2)cc1 | 14.6%
COc1ccc(N2CCN(C(=O)/C(C#N)=C/c3ccccc3)CC2)cc1 | 36%
COC(=O)c1c(NC(=O)CN2CCN(S(=O)(=O)c3ccccc3[N+](=O)[O-])CC2)sc2c1CCC(C)C2 (centres undefined) | 14.5%
Cc1nccc(-c2ccc(-n3c(C)ccc3C)cc2)n1 | 6.83%
COCC1CCCN(Cc2cn[nH]c2-c2cc3ccccc3o2)C1 (centres undefined) | -1.56%
COc1ccccc1N1CCN(C(=O)C2Cc3ccccc3CN2C(=O)c2ccco2)CC1 (centres undefined) | 22%
O=C(COC(=O)c1ccc(Cl)nc1)NCc1cccs1 | 7.82%
C/C=C/C(=O)OCC(=O)Nc1ccc(F)cc1Cl | -3.48%
CCOC(=O)c1cc2c(=O)[nH]c(C(Cl)(Cl)Cl)nc2o1 | 1.82%
CCOC(=O)N1CCC(N2Cc3cccc(C(=O)Nc4c(C)cccc4CC)c3C2=O)CC1 | 15.7%
O=C(Nc1ccncc1)Nc1ccc(F)cc1 | -4.69%
CCc1ccc(C(=O)NN=C2CCCCCC2)s1 | -0.295%
CCN(CC)c1ccc(/C=N/NC(=O)c2cnccn2)c(O)c1 | 44.5% (active)
CCn1c(=O)c(C(=O)NCc2ccc3c(c2)OCO3)c(O)c2ccccc21 | -11.9%
CC(CC(=O)Nc1ccccc1)n1ccnc1 (centres undefined) | -0.308%
S=C(Nc1cccc(Cl)c1)Nc1ccc2c(c1)OCCO2 | 20.4%
O=[N+]([O-])c1ccccc1/C=C/CN1CCCC(CO)C1 (centres undefined) | -25%
O=C(CN1CCN(C2CCCCC2)CC1)Nc1ccccc1N1CCCCC1 | 4.11%
CCc1ccc(S(=O)(=O)N/N=C\c2ccc([N+](=O)[O-])o2)cc1 | 14.1%
CCOCCn1[nH]c2ccccc2c1=O | 2.98%

SMILES | inhibition
Cn1c2ccccc2c2c(C(=O)N3CCN(c4ccc(F)cc4)CC3)cn(C3CCCC3)c(=O)c21 | 37.3%
Cc1ccc(NC(=S)N/N=C2/CCCc3c(C)cc(C)cc32)cc1 | -3.6%
Cc1ccc(N(C(=O)c2sc(C)nc2C)C(C(=O)NC(C)(C)C)c2ccncc2)cc1 (centres undefined) | -2.14%
CC/S(CC1CC1(Cl)Cl)=N\S(=O)(=O)c1ccc(C)cc1 (centres undefined) | 0.564%
CC(=NCc1ccco1)c1c(C(F)(F)F)[nH]n(-c2nc3ccccc3s2)c1=O | 50.6% (active)
O=c1nc2s/c(=C\c3ccco3)c(=O)n2nc1Cc1ccccc1 | 63.3% (active)
C=C(C)c1cccc(C(C)(C)NC(=O)N2CCN(c3ncccn3)CC2)c1 | 3.72%
CCOC(=O)CNC(=O)CSc1ccc2nnc(-c3cccnc3)n2n1 | -17.7%
Cc1cc(C)cc(NC(=S)NCCc2c[nH]c3ccccc23)c1 | 40.6% (active)
CCc1ccccc1NC(=O)CSc1nnc([C@@H](NC(=O)OC(C)(C)C)C(C)C)o1 | 12.6%
O=C(CNS(=O)(=O)c1ccc(Br)s1)N1CCN(C(=O)c2ccco2)CC1 | -4.25%
O=C(OCc1cc2ccccc2[nH]c1=O)c1cccnc1 | -6.32%
CCCn1nc(C(=O)NNC(=O)CCOc2ccccc2OCC)c2ccccc2c1=O | 13.7%
COc1ccc(OCC(=O)OCCN(C)C)cc1 | 6.08%
O=C(N/N=C/c1cccc(OCc2ccccc2)c1)c1ccc(Br)o1 | 26.3%
Cc1nn(Cc2ccccc2)c(C)c1C(=O)N1CCN(CC(=O)Nc2ccccc2Cl)CC1 | 16.3%
CC(=C/c1ccccc1)/C=N/NC(=O)c1cc(C)oc1C | 9.24%
O=C(Nc1ccc(Br)cn1)c1ccc([N+](=O)[O-])o1 | 57.3% (active)
N/C(=N\OC(=O)Nc1ccc(Cl)c(Cl)c1)c1ncc(C(F)(F)F)cc1Cl | 71.5% (active)
C/C(Cc1ccccc1)=N\NC(=O)CNC(=O)c1ccccc1Cl | -5.47%
CC1CCCCC1NC(=O)/C(C#N)=C/C=C/c1ccccc1[N+](=O)[O-] (centres undefined) | 47.3% (active)
CCCC(C(=O)N1CCOCC1)N1C(=O)C2C3C=CC(C3)C2C1=O (centres undefined) | -10.3%
c1ccc2c(c1)CSc1sccc1C2=C1CCNCC1 | 1.38%
c1ccc(-c2nc(NCc3ccco3)c3ccccc3n2)cc1 | 49.9% (active)

SMILES | inhibition
C=CC1C(OC2OC(CO)C(O)C(O)C2O)OC=C(C(=O)OC)C1CC1CC(=O)CC(CC(=O)CCc2ccc(O)cc2)O1 (centres undefined) | -2.71%
CSc1ccc(C(=O)C2CCCN(C(=O)c3ccc(C)nc3)C2)cc1 (centres undefined) | -8.56%
CN(CC(=O)Nc1cccc(F)c1)C(=O)CC1CCCC1 | 7.55%
Cc1onc(C(=O)NCc2ccc(F)cc2)c1[N+](=O)[O-] | -0.126%
CC1(C)CC(CCC(=O)Nc2ccccc2Cl)C(=O)O1 (centres undefined) | 1.62%
CC1(c2ccccc2)NC(=O)N(CC(=O)N2CC(=O)Nc3ccccc32)C1=O (centres undefined) | -7.18%
COc1cccc(NC(C)=[N+](C)CCNS(=O)(=O)c2ccc(Cl)cc2)c1 | -4.11%
Cc1no[n+]([O-])c1COc1ccccc1/C=C1\NC(=S)NC1=O | -3.3%
O=c1oc2ccccc2cc1-c1csc(Nc2ccc(O)cc2)n1 | 43.9% (active)
COC(=O)c1ccc(C2C3=C(Nc4nnnn42)c2ccccc2OC3)cc1 (centres undefined) | 27.5%
CN(/N=C/c1ccccc1)C(=S)c1ccccc1 | -6.07%
C=CS(=O)c1sc(Cl)c(N2CCOCC2)c1[N+](=O)[O-] (centres undefined) | 67.8% (active)
O=C(N/N=C/c1c[nH]c2ccccc12)c1cc2ccccc2o1 | 49.3% (active)
O=C(NCCN1C(=O)S/C(=C\c2cccnc2)C1=O)c1ccc(S(=O)(=O)N2CCCC2)cc1 | 2.86%
O=C(Nc1cccc(S(=O)(=O)N2CCCCC2)c1)c1cncc(Br)c1 | 8.29%
CN(c1ccc(OCC(=O)NC2=NCCS2)cc1)S(=O)(=O)c1ccc(F)cc1 | -18.2%
Cc1ccc(NS(=O)(=O)c2ccc3c(c2)n(C)c(=O)c(=O)n3C)c(C)c1 | -2%
CCN(CC)CCN(C(=O)c1cc(Cl)sc1Cl)c1nc2cc3c(cc2s1)OCO3 | 23.3%
Cc1cccc(NC(=S)NC23CN4CN(CN(C4)C2)C3)c1 | -11.6%
N#Cc1cccc(Nc2c3c(nc4ccccc24)CCCC3)c1 | 22.5%
CCC1CCc2c(sc(NC(C)=O)c2C#N)C1 (centres undefined) | 7.23%
N#C/C(=C\c1ccc(O)c(O)c1)C(=O)NCc1ccccc1 | -1.33%
Cc1ccccc1N1CCN(C2CCCN(C(=O)c3ocnc3C)C2)CC1 (centres undefined) | -0.332%
COCCn1c(CN2CCC(Cc3ccccc3)CC2)nc2c1c(=O)n(C)c(=O)n2C | -0.058%

SMILES | inhibition
Cc1cccc(C(=O)Nc2ccc(C(=O)/C=C/c3cccs3)cc2)c1 | 10%
Cc1ccc(OCc2n[nH]c(=S)n2-c2ccccc2)cc1 | 16.5%
COc1ccc2[nH]cc(/C=C(/C#N)S(=O)(=O)c3ccccc3)c2c1 | 54.5% (active)
O=C(OCCOCn1cc(Br)c(=O)[nH]c1=O)c1ccccc1 | -12.6%
CCc1ccc(S(=O)(=O)Nc2cc3c(cc2N2CCCCC2)n(C)c(=O)c(=O)n3C)cc1 | 18%
COc1cccc(NC(=S)N(CCc2c(C)[nH]c3ccccc23)Cc2ccco2)c1 | 15.9%
O=C(Oc1ccc(F)cc1)N1CCOCC1 | 97.5% (active)
Cc1cc(C)c(CN2CCN(C(=O)Cn3ccc(NC(=O)OCc4ccccc4)nc3=O)CC2)c(C)c1 | 14.5%
CCCC1(C(=O)OCC)NC(c2ccc(N(C)C)cc2)C2C(=O)N(c3ccc4c(c3)OCCO4)C(=O)C21 (centres undefined) | 4.95%
O=C(Nc1ccncc1)c1ccc(Cl)c([N+](=O)[O-])c1 | -47.9%
CC(C)CNC(=S)Nc1ccc(F)cc1 | 8.49%
CSCCC(NS(=O)(=O)/C=C/c1ccccc1)C(=O)N1CCC(C)CC1 (centres undefined) | 43.1% (active)
COc1ccc(N2C(=O)NC(NS(=O)(=O)c3ccc(Cl)cc3)(C(F)(F)F)C2=O)cc1 (centres undefined) | 5.54%
CC(NC(=S)Nc1ccccc1)C1COc2ccccc2O1 (centres undefined) | 47.6% (active)
O=C(NC(Nc1nc2ccc([N+](=O)[O-])cc2s1)(C(F)(F)F)C(F)(F)F)c1ccccc1 | 76.9% (active)
O=C(CNC(=O)c1ccccc1Br)NNC(=O)c1cccs1 | 3.43%
COc1cc(NC(=O)C2CC(c3ccccc3O)=NO2)c(OC)cc1Cl (centres undefined) | -3.49%
CCN(CC)CCN(C(=O)c1ccc(N2C(=O)CCC2=O)cc1)c1nc2cc3c(cc2s1)OCO3 | -10.9%
Cc1ccc(NC(=O)c2cc(-c3ccccc3O)n[nH]2)cc1C | 0.905%
CN1C(=O)/C(=N/OC(=O)c2ccccc2Br)c2ccccc21 | 68.9% (active)
CCOc1ccc(/C(O)=C2\C(=O)C(=O)N(c3ccc(OC)cc3)C2c2ccccc2[N+](=O)[O-])cc1 (centres undefined) | 23.4%
Cc1nc(-c2ccccc2)sc1C(=O)/C=C/N(C)C | 7.98%
